Data as given in PubChem BioAssay (NCATS).
Inconclusive results are not listed. The source made the active and inactive calls. The call rests on the fitted dose curve; in most records, active means well fitted curve in the direction sought with a large enough effect; inconclusive means small, poorly fitted or top-dose-only effect, or another doubt; inactive means no such curve, though single readings can be large; an effect the other way counts as inactive or inconclusive.

Assays:
[1] = S16 Schwann cell viability assay (CellTiter-Glo assay) (AID 624031);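 further: cellular ATP luminescence as a viability measure; nearly all actives have a fitted effect of over 70% in size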
In short: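 Untransfected S16 rat Schwann cells; compound 24 h, 37 °C/5% CO2; CellTiter-Glo ATP luminescence. % activity vs no-cell wells and DMSO controls (0%); concentration-effect curves classed by r2, response magnitude, activity.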

AS120 = assay: qHTS profiling for inhibitors of Plasmodium falciparum proliferation (AID 504749); further: nearly all actives have a fitted effect of over 60% in size; further: potency means the concentration at half of the fitted maximal effect; conditions: P. falciparum in erythrocytes, SYBR Green DNA, 72 h; series mostly up to 28.7 µM
In short: (§1)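 Fluorescence of SYBR Green-bound parasite DNA, read at 485/535 nm, served as the growth measure. Infected erythrocytes were cultured with compound 72 h; artemisinin (0.29 uM) and DMSO wells defined the normalization range.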

ATS189 = assay: as above; conditions: P. falciparum in erythrocytes, SYBR Green DNA, 72 h; series mostly up to 28.7 µM
In short: as §1

CP194 = assay: as above; conditions: P. falciparum in erythrocytes, SYBR Green DNA, 72 h; series mostly up to 28.7 µM
In short: as §1

CP201 = assay: as above; conditions: P. falciparum in erythrocytes, SYBR Green DNA, 72 h; series mostly up to 28.7 µM
In short: as §1

CP203 = assay: as above; conditions: P. falciparum in erythrocytes, SYBR Green DNA, 72 h; series mostly up to 28.7 µM
In short: as §1

CP215 = assay: as above; conditions: P. falciparum in erythrocytes, SYBR Green DNA, 72 h; series mostly up to 28.7 µM
In short: as §1

CP217 = assay: as above; conditions: P. falciparum in erythrocytes, SYBR Green DNA, 72 h; series mostly up to 28.7 µM
In short: as §1

CP237 = assay: as above; conditions: P. falciparum in erythrocytes, SYBR Green DNA, 72 h; series mostly up to 28.7 µM
In short: as §1

CP252 = assay: as above; conditions: P. falciparum in erythrocytes, SYBR Green DNA, 72 h; series mostly up to 28.7 µM
In short: as §1

CP265 = assay: as above; conditions: P. falciparum in erythrocytes, SYBR Green DNA, 72 h; series mostly up to 28.7 µM
In short: as §1

CP268 = assay: as above; conditions: P. falciparum in erythrocytes, SYBR Green DNA, 72 h; series mostly up to 28.7 µM
In short: as §1

CP291 = assay: as above; conditions: P. falciparum in erythrocytes, SYBR Green DNA, 72 h; series mostly up to 28.7 µM
In short: as §1

CP305 = assay: as above; conditions: P. falciparum in erythrocytes, SYBR Green DNA, 72 h; series mostly up to 28.7 µM
In short: as §1

CP325 = assay: as above; conditions: P. falciparum in erythrocytes, SYBR Green DNA, 72 h; series mostly up to 28.7 µM
In short: as §1

DIV30 = assay: as above; conditions: P. falciparum in erythrocytes, SYBR Green DNA, 72 h; series mostly up to 28.7 µM
In short: as §1

HB3 = assay: as above; conditions: P. falciparum in erythrocytes, SYBR Green DNA, 72 h; series mostly up to 28.7 µM
In short: as §1

PC15 = assay: as above; conditions: P. falciparum in erythrocytes, SYBR Green DNA, 72 h; series mostly up to 28.7 µM
In short: as §1

SC27B = assay: as above; conditions: P. falciparum in erythrocytes, SYBR Green DNA, 72 h; series mostly up to 28.7 µM
In short: as §1

TAB109 = assay: as above; conditions: P. falciparum in erythrocytes, SYBR Green DNA, 72 h; series mostly up to 28.7 µM
In short: as §1

Measured: Potency

CC1(C(=O)O)CCC2(C)CCC3(C)C(=CC(=O)C4C5(C)CCC(O)C(C)(C)C5CCC43C)C2C1 (configuration not stated)
inactive: all assays above

CCN(CC)CC(=O)Nc1c(C)cc(C)cc1C
not listed: [1]
inactive: all other assays above

Cc1ccc(/C=C2/C(=O)C3(C)CCC2C3(C)C)cc1 (configuration not stated)
inactive: all assays above

CCCCC(=O)OCC(=O)[C@]1(O)Cc2c(O)c3c(c(O)c2[C@H](OC2CC(NC(=O)C(F)(F)F)C(O)C(C)O2)C1)C(=O)c1c(OC)cccc1C3=O (some centres not stated)
inactive: [1]
active: AS120 2 µM | ATS189 3.16 µM | CP194 3.01 µM | CP201 4.78 µM | CP203 1.69 µM | CP215 4.78 µM | CP217 3.16 µM | CP237 1.58 µM | CP252 2.51 µM | CP265 3.16 µM | CP268 5.36 µM | CP291 4.26 µM | CP305 4.78 µM | CP325 3.38 µM | DIV30 1.9 µM | HB3 2.51 µM | PC15 3.55 µM | SC27B 2.51 µM | TAB109 2 µM

Cc1ccccc1N1C(=O)c2cc(N)ccc2N/C1=C\F
not listed: [1]
inactive: all other assays above

Cc1ccc(Nc2ncccc2C(=O)O)cc1C
inactive: all assays above

NC(=O)OC[C@@H]1[C@H](NC(=O)/C(=N/OCC(=O)O)c2csc(N)n2)C(=O)N1S(=O)(=O)O
not listed: CP268
inactive: all other assays above

CCCC(=O)O[C@]1(C(=O)COC(C)=O)CC[C@H]2C3C[C@H](F)C4=CC(=O)C=CC4(C)[C@@]3(F)[C@@H](O)CC21C (some centres not stated)
inactive: all assays above

CC1C(=O)C(=O)C=CN1C (configuration not stated)
inactive: all assays above

CN(C)CC/C=C1\c2ccccc2COc2ccc(CC(=O)O)cc21
inactive: all assays above

OCC1OC(O)C(O)C(O)C1O (configuration not stated)
not listed: CP291 | CP325
inactive: all other assays above

OCC(CO)NC1C[C@](O)(CO)[C@@H](O)[C@H](O)[C@H]1O (some centres not stated)
not listed: CP291
inactive: all other assays above

CCCCCCCCCCCCCCCC(=O)OCC(COP(=O)(O)OCC[N+](C)(C)C)OC(=O)CCCCCCCCCCCCCCC (configuration not stated)
inactive: all assays above

NC(=O)C1CC2(NC(=O)NC2=O)c2cc(F)ccc2O1 (configuration not stated)
inactive: all assays above

C=C(NCc1ccccc1)c1ccccc1O
inactive: all assays above

Nc1nc(F)nc2c1ncn2[C@@H]1O[C@H](CO)[C@@H](O)[C@H]1O
not listed: CP305
inactive: all other assays above

COC1CC2CCC(C)[C@](O)(O2)C(=O)C(=O)N2CCCCC2C(=O)OC(C(C)CC2CCC(O)C(OC)C2)CC(=O)C(C)/C=C(/C)C(O)C(OC)C(=O)C(C)CC(C)C=CC=C/C=C\1C (some centres not stated)
active: AS120 1.12 µM | ATS189 3.16 µM | CP194 3.38 µM | CP201 7.57 µM | CP203 1.69 µM | CP215 1.51 µM | CP217 3.55 µM | CP237 2.82 µM | CP252 2.51 µM | CP265 2.82 µM | CP268 6.01 µM | CP291 4.78 µM | CP305 5.36 µM | CP325 5.36 µM | DIV30 0.953 µM | HB3 2.51 µM | PC15 4.47 µM | SC27B 2 µM | TAB109 2.24 µM
inactive: [1]

O=C(O)C(O)c1ccccc1 (configuration not stated)
inactive: all assays above

C/C1=C2/[N-]C(C(CC(N)=O)[C@@]2(C)CCC(=O)NCC(C)OP(=O)([O-])O[C@H]2[C@@H](O)[C@@H](n3cnc4cc(C)c(C)cc43)O[C@@H]2CO)[C@]2(C)N=C(/C(C)=C3N=C(/C=C4N=C1C(CCC(N)=O)C\4(C)C)[C@@H](CCC(N)=O)[C@]\3(C)CC(N)=O)[C@@H](CCC(N)=O)[C@]2(C)CC(N)=O.CC(=O)O.[Co] (some centres not stated)
inactive: all assays above

NCCCCC(N)C(=O)O (configuration not stated)
inactive: all assays above

CC(=O)N1CC(O)CC1C(=O)O (configuration not stated)
inactive: all assays above

C/C(=C(/CCO)SS/C(CCO)=C(\C)N(C=O)Cc1cnc(C)nc1N)N(C=O)Cc1cnc(C)nc1N
not listed: TAB109
inactive: all other assays above
